Where “and” joins values, the source holds several entries; their conditions need not be identical. Equal entries are not always repeated. Records with an inconclusive call do not appear. Calls of active or inactive are those of the source. Unless noted, calls come from the whole dose curve; as a rule, active = well fitted curve in the direction sought with a large enough effect; inconclusive = small, poorly fitted or top-dose-only effect, or another doubt; inactive = no such curve, though single readings can be large; an effect the other way counts as inactive or inconclusive.

Test [1] concerns the target Calcium and integrin-binding protein 1 (Homo sapiens) (UniProt Q99828). The experiment in a line: Primary qHTS for Identification of Calcium Integrin Binding Protein 1 (CIB1) Competitor (AID 1508620).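 Note: GST tagged CIB1 binding a fluorescein labelled alphaIIb integrin peptide tracer; top concentration of the series differs between compounds.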 The method in brief:
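Fluorescence polarization competition: GST-tagged CIB1 (1 uM final) preincubated with compound 15 min at room temperature, then FITC-labelled alphaIIb peptide (100 nM final) added. After 15 min at room temperature, polarization read at Ex 480/Em 540.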
(In general: In qHTS, concentration-response curves come from the screen itself.)

The target in test [2] is Cytochrome P450 2D6 (Homo sapiens) (UniProt P10635). Briefly: Cytochrome P450 family 2 subfamily D member 6 (CYP2D6) small molecule antagonists: luciferase biochemical (cell-free) qHTS assay (AID 1645840; active = well fitted curve in the direction sought with a large enough effect in the repeat runs; an effect the other way counts as inactive or inconclusive; note: nearly all actives have a fitted effect of over 55% in size; note: potency is the fitted concentration of half-maximal effect). The method in brief: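 P450-Glo luminescent screen: recombinant CYP2D6 enzyme–proluciferin substrate mix preincubated with compound 10 min at room temperature, then NADPH regeneration added for 1 h at room temperature. Detection reagent added for 20 min; luciferin light read as relative luminescence units.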

Test [3] can be described thus: Primary qHTS for inhibitors of nuclear receptor binding SET domain protein 2 (NSD2) in an isogenic RCH-ACV NSD2 p.E1099K mutant (9B) (AID 1645876). Note: nearly all actives have a fitted effect of over 70% in size. Note: potency is the fitted concentration of half-maximal effect.
Test [4] has as its target Cytochrome P450 2C9 (Homo sapiens) (UniProt P11712). Briefly: Cytochrome P450 family 2 subfamily C member 9 (CYP2C9) small molecule antagonists: luciferase biochemical (cell-free) qHTS assay (AID 1645842; active = well fitted curve in the direction sought with a large enough effect in the repeat runs; an effect the other way counts as inactive or inconclusive; note: potency is the fitted concentration of half-maximal effect; nearly all actives have a fitted effect of over 55% in size). The essentials: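 Luminescence, after 20 min with luciferin detection reagent, reflected CYP2C9 turnover during a 1 h NADPH-driven reaction at 37C. Enzyme-substrate mix contained 0.4% bovine serum albumin and was preincubated with compound 10 min at room temperature.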

Test [5] can be described thus: Primary qHTS for inhibitors of nuclear receptor binding SET domain protein 2 (NSD2) in an RCH-ACV wild type WT cells (2C) (AID 1645877). Note: potency is the fitted concentration of half-maximal effect; nearly all actives have a fitted effect of over 70% in size.

Calcium and integrin-binding protein 1 (Homo sapiens), sequence (Q99828 whole entry, looked up): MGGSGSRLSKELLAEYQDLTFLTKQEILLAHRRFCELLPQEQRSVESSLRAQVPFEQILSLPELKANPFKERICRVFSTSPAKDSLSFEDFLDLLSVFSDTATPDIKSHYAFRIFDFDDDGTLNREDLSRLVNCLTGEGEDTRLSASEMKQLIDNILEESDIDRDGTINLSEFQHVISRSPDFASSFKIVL
Cytochrome P450 2D6 (Homo sapiens), sequence (P10635 whole entry, looked up): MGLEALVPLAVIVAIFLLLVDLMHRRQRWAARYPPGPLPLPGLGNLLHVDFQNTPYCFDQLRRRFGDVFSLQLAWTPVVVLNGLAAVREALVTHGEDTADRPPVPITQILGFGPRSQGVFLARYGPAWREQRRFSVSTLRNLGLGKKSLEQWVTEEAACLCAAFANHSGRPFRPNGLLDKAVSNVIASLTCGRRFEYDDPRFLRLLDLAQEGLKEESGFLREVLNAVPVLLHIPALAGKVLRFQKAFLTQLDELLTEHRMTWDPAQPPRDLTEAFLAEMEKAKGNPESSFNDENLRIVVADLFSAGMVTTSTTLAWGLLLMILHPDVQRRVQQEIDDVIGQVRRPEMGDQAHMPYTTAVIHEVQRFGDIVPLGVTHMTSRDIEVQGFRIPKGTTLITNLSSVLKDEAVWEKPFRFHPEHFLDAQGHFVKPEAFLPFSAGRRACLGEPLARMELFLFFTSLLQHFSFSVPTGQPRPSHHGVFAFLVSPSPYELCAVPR
Cytochrome P450 2C9 (Homo sapiens), sequence (P11712 whole entry, looked up): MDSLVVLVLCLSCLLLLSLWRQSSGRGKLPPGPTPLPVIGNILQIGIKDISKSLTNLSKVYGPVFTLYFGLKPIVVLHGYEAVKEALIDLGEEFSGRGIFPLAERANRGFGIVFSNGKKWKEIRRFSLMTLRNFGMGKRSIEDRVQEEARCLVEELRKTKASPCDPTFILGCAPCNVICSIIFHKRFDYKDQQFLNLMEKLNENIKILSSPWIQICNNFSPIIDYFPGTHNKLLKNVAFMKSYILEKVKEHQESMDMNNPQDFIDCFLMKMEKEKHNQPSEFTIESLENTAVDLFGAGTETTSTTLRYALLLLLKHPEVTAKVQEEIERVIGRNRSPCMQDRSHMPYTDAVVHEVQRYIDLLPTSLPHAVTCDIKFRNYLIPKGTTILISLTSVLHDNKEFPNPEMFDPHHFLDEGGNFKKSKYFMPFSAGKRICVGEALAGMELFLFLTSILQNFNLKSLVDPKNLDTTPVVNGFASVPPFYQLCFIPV

Turning to `CC(C)(Cc1ccccc1)NCC(O)c1ccc(O)c(NS(C)(=O)=O)c1` (configuration not stated), the Potency result in test [1] and in test [3] was “inactive” in each case. In addition, the Potency in test [2] is 3.79 µM (active).
As to `CCOC(=O)N1CCC(CN(Cc2ccc(Cl)cc2)Cc2ccc([N+](=O)[O-])s2)C1` (configuration not stated), in test [1], the Potency result was “inactive”. For the same compound, the values for the Potency in test [2], in test [4] and in test [5] were 3.01 µM (active), 4.25 µM (active) and 20.5 µM (active), respectively.
Take `O=C(Nc1cc(C(F)(F)F)cc(C(F)(F)F)c1)c1cnc(Cl)nc1C(F)(F)F`: in test [1], the Potency result was “inactive”. Moreover, the Potency in test [2] was 19 µM (active); in test [3], 25.8 µM (active).
On to `CN1CCN(C2=Nc3ccccc3Nc3ccc(OS(=O)(=O)C(F)(F)F)cc32)CC1`, for which, in test [1], the Potency result was “inactive”. Also, the Potency is 3.38 µM (active) in test [2], 10.7 µM (active) in test [4] and 16.3 µM (active) in test [5].
`CN(C)C(=O)COC(=O)c1cc(-c2ccc(C3CCNCC3)cc2)c2ccc(-c3ccc(C(F)(F)F)cc3)cc2c1`: the Potency entry in test [1] is “inactive”. Besides, the figures for the Potency in test [2], in test [3] and in test [5] were 10.7 µM (active), 4.59 µM (active) and 4.59 µM (active), respectively.
On to `C[C@H](Nc1ncnc2nc[nH]c12)c1cc2cccc(Cl)c2c(=O)n1-c1ccccc1`, for which the Potency result in test [1] and in test [2] was “inactive” throughout. For the same compound, the Potency in test [3] is 4.09 µM (active) and 372 nM (active); in test [5], 7.28 µM (active) and 4.68 µM (active).
